Data as given in the supplement of paper PMC8728848.
This excerpt belongs to a sample that is enriched for the strongest signals.

Tests used:
Test in all cases: glycan array binding signal (z-score within array); higher = stronger binding
Details in all cases: glycan notation: IUPAC condensed, linker removed
[1] = target: Fuc(a1-2)Gal(b1-4)Glc
Procedure, shortened: (§1)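 Arrays were curated from the Consortium for Functional Glycomics database, 3228 in total, and kept only where the protein sequence was available. Binding is expressed as a within-array Z-score. This score was averaged across arrays of the same protein sequence at different concentrations or buffers and across linkers, and negative values can be read as non-binding.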

[2] = target: Fuc(a1-2)Gal(b1-4)GlcNAc(b1-3)Gal(b1-4)GlcNAc
Procedure, shortened: as §1

[3] = target: Fuc(a1-2)Gal(b1-4)[Fuc(a1-3)]GlcNAc
Procedure, shortened: as §1

[4] = target: Fuc(a1-2)[GalNAc(a1-3)]Gal(b1-4)[Fuc(a1-3)]GlcNAc
Procedure, shortened: as §1

[5] = target: Fuc(a1-3)[Gal(b1-4)]GlcNAc(b1-4)Gal(b1-4)[Fuc(a1-3)]GlcNAc(b1-4)Gal(b1-4)[Fuc(a1-3)]GlcNAc
Procedure, shortened: as §1

[6] = target: Gal(a1-3)GalNAc
Procedure, shortened: as §1

[7] = target: Gal(b1-3)GlcNAc(b1-3)Gal(b1-4)Glc
Procedure, shortened: as §1

[8] = target: Gal(b1-3)GlcNAc(b1-3)Gal(b1-4)GlcNAc
Procedure, shortened: as §1

[9] = target: Gal(b1-3)[Fuc(a1-4)]GlcNAc(b1-3)Gal(b1-4)[Fuc(a1-3)]GlcNAc
Procedure, shortened: as §1

[10] = target: Gal(b1-3)[Neu5Ac(a2-6)]GalNAc
Procedure, shortened: as §1

[11] = target: Gal(b1-3)[Neu5Ac(a2-6)]GlcNAc(b1-6)Gal(b1-4)Glc
Procedure, shortened: as §1

[12] = target: Gal(b1-4)GlcNAc
Procedure, shortened: as §1

[13] = target: Gal(b1-4)GlcNAc(b1-3)[Gal(b1-4)GlcNAc(b1-6)]GalNAc
Procedure, shortened: as §1

[14] = target: Gal3S(b1-3)GlcNAc
Procedure, shortened: as §1

[15] = target: Gal3S6S(b1-4)GlcNAc
Procedure, shortened: as §1

[16] = target: GlcNAc(b1-3)Gal(b1-3)GalNAc
Procedure, shortened: as §1

[17] = target: GlcNAc(b1-3)[GlcNAc(b1-6)]GlcNAc(b1-4)GlcNAc
Procedure, shortened: as §1

[18] = target: Neu5Ac(a2-3)Gal(b1-3)GalNAc
Procedure, shortened: as §1

[19] = target: Neu5Ac(a2-3)Gal(b1-3)GalNAc(b1-3)Gal(b1-4)GlcNAc
Procedure, shortened: as §1

[20] = target: Neu5Ac(a2-3)Gal(b1-3)[Fuc(a1-4)]GlcNAc(b1-3)Gal(b1-4)[Fuc(a1-3)]GlcNAc
Procedure, shortened: as §1

[21] = target: Neu5Ac(a2-3)Gal6S(b1-4)[Fuc(a1-3)]GlcNAc
Procedure, shortened: as §1

[22] = target: Neu5Ac(a2-3)[GalNAc(b1-4)]Gal(b1-4)Glc
Procedure, shortened: as §1

[23] = target: Neu5Ac(a2-8)Neu5Ac
Procedure, shortened: as §1

[24] = target: Fuc(a1-2)Gal(b1-4)[Fuc(a1-3)]GlcNAc(b1-3)Gal(b1-4)[Fuc(a1-3)]GlcNAc
Procedure, shortened: as §1

[25] = target: Fuc(a1-2)GlcNAc
Procedure, shortened: as §1

[26] = target: Fuc(a1-2)[GalNAc(b1-3)]Gal
Procedure, shortened: as §1

[27] = target: Fuc(a1-3)[Gal(b1-4)]GlcNAc(b1-4)Gal(b1-4)[Fuc(a1-3)]GlcNAc
Procedure, shortened: as §1

[28] = target: Fuc(b1-3)GlcNAc
Procedure, shortened: as §1

[29] = target: Gal(a1-3)Gal(b1-4)GlcNAc
Procedure, shortened: as §1

[30] = target: Gal(b1-3)[Fuc(a1-4)]GlcNAc
Procedure, shortened: as §1

[31] = target: Gal(b1-4)GalNAc(a1-3)[Fuc(a1-2)]Gal(b1-4)GlcNAc
Procedure, shortened: as §1

[32] = target: Gal(b1-4)Glc6S
Procedure, shortened: as §1

[33] = target: Gal(b1-4)GlcNAc(b1-2)Man(a1-3)[Gal(b1-4)GlcNAc(b1-2)Man(a1-6)]Man(b1-4)GlcNAc(b1-4)GlcNAc
Procedure, shortened: as §1

[34] = target: Gal(b1-4)GlcNAc(b1-6)[Gal(b1-3)]GalNAc
Procedure, shortened: as §1

[35] = target: Gal3S(b1-4)Glc
Procedure, shortened: as §1

[36] = target: Gal3S(b1-4)GlcNAc6S
Procedure, shortened: as §1

[37] = target: Gal3S6S(b1-4)GlcNAc6S
Procedure, shortened: as §1

[38] = target: Gal6S(b1-4)Glc6S
Procedure, shortened: as §1

[39] = target: GlcNAc(b1-3)Gal
Procedure, shortened: as §1

[40] = target: Neu5Ac(a2-3)Gal(b1-4)[Fuc(a1-3)]GlcNAc(b1-3)Gal
Procedure, shortened: as §1

[41] = target: Neu5Ac(a2-3)Gal(b1-4)[Fuc(a1-3)]GlcNAc(b1-3)Gal(b1-4)[Fuc(a1-3)]GlcNAc(b1-3)Gal(b1-4)[Fuc(a1-3)]GlcNAc
Procedure, shortened: as §1

[42] = target: Neu5Ac(a2-8)Neu5Ac(a2-8)Neu5Ac(a2-3)[GalNAc(b1-4)]Gal(b1-4)Glc
Procedure, shortened: as §1

B1: CTMLA2 (Anopheles gambiae), Q7Q7F8 (protein)
chain: MNLMITILIAVITVVRGDLSVPKTVDDILQQNPCLCPCKPFEEKEYFIPISRTSDWFGAVAYCHSVGMELAEVLNEDEARAMGEVIAEEESDSDDEFYWIGANDLGVQGTYRWALAGRPVLYSQWAAGEPNHARGENGQQPAERCVAVAMDKYEWNDFQCTQQKPFICQQFRKH
glycan array binding signal (z-score) [1]: 0.14
glycan array binding signal (z-score) [2]: -0.253
glycan array binding signal (z-score) [3]: -0.269
glycan array binding signal (z-score) [4]: 0.192
glycan array binding signal (z-score) [5]: -0.011
glycan array binding signal (z-score) [6]: 0.077
glycan array binding signal (z-score) [7]: 4.14
glycan array binding signal (z-score) [8]: -0.58
glycan array binding signal (z-score) [9]: -0.224
glycan array binding signal (z-score) [10]: -0.277
glycan array binding signal (z-score) [11]: -0.49
glycan array binding signal (z-score) [12]: -0.338
glycan array binding signal (z-score) [13]: 0.036
glycan array binding signal (z-score) [14]: 1.6
glycan array binding signal (z-score) [15]: 1.36
glycan array binding signal (z-score) [16]: 1.18
glycan array binding signal (z-score) [17]: 0.928
glycan array binding signal (z-score) [18]: -0.51
glycan array binding signal (z-score) [19]: 0.102
glycan array binding signal (z-score) [20]: -0.129
glycan array binding signal (z-score) [21]: -0.274
glycan array binding signal (z-score) [22]: -0.435
glycan array binding signal (z-score) [23]: -0.246

B2: DCIR (Homo sapiens), Q9UMR7 (protein)
chain: MTSEITYAEVRFKNEFKSSGINTASSAASKERTAPHKSNTGFPKLLCASLLIFFLLLAISFFIAFVIFFQKYSQLLEKKTTKELVHTTLECVKKNMPVEETAWSCCPKNWKSFSSNCYFISTESASWQDSEKDCARMEAHLLVINTQEEQDFIFQNLQEESAYFVGLSDPEGQRHWQWVDQTPYNESSTFWHPREPSDPNERCVVLNFRKSPKRWGWNDVNCLGPQRSVCEMMKIHL
glycan array binding signal (z-score) [1]: -0.479
glycan array binding signal (z-score) [24]: -0.367
glycan array binding signal (z-score) [25]: -0.484
glycan array binding signal (z-score) [26]: -0.31
glycan array binding signal (z-score) [27]: 0.076
glycan array binding signal (z-score) [28]: -0.551
glycan array binding signal (z-score) [29]: 0.183
glycan array binding signal (z-score) [30]: -0.359
glycan array binding signal (z-score) [31]: -0.129
glycan array binding signal (z-score) [32]: 0.19
glycan array binding signal (z-score) [33]: 4.96
glycan array binding signal (z-score) [34]: -0.161
glycan array binding signal (z-score) [35]: -0.426
glycan array binding signal (z-score) [36]: 5.68
glycan array binding signal (z-score) [37]: 7.43
glycan array binding signal (z-score) [38]: 4.52
glycan array binding signal (z-score) [39]: -0.245
glycan array binding signal (z-score) [40]: -0.071
glycan array binding signal (z-score) [41]: -0.372
glycan array binding signal (z-score) [42]: -0.052
